Sampled rows, rich in hits. Any-hit rate of the full collection: about 1.9%.
LANA-H2B inh: blocks KSHV LANA binding to histone H2A/H2B; cell-free LANA-H2A/H2B peptide, fluorescence polarization; inhibition, % (no concentration beside the values); 0.6% of 320,000 active; AID 2629; in the data active means inhibition mostly above about 10%, no sharp cut-off; inactive means mostly below about 6.7%
CR mimetic SO: lowers age-related superoxide in aged yeast cells; S. cerevisiae aged cells, superoxide DHE fluorescence; stronger effect = lower value; superoxide response (% of plate mean), % at 10 µM; 0.18% of 330,000 active; AID 2690;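 active means superoxide response under a set limit, about three screen SD below normal, cut at about 65% in these data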;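 further: yeast aged for seven days with compound at 30 °C before DHE staining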
MCL1 BIM primary: MCL1-BIM-BH3 interaction inhibition (human) | AID 2057 | 0.68% of 320,000 active | GST-MCL1 / FITC-Bim-BH3 fluorescence polarization | inhibition, % at 10.9 µM | Q07820;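 active means inhibition above the mean inhibition of all tested compounds plus 3 SD, set per campaign, cut at about 40% in these data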;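 further: higher means more loss of mP so more displacement of Bim peptide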
Target sequence (Q07820 whole entry, looked up): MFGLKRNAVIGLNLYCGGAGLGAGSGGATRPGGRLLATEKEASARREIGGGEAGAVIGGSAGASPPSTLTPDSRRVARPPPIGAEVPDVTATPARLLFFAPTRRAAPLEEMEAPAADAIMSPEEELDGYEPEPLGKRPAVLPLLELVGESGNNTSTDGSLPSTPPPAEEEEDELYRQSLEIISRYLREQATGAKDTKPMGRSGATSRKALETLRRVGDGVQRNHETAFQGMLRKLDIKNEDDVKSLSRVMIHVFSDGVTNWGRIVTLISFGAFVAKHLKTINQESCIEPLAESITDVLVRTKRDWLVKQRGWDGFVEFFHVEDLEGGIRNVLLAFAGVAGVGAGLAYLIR
BCLXL inh: blocks human Bcl-xL binding to Bim BH3 peptide. Q07817. GST-Bcl-xL / FITC-Bim BH3 peptide fluorescence polarization. inhibition, % at 10.9 µM. 0.7% of 320,000 active. AID 2129;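 active means inhibition above the mean of all tested compounds plus 3 SD, cutoff set per campaign, cut at about 30% in these data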;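 further: inhibitors lower millipolarization by displacing the labeled peptide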
Target sequence (Q07817 whole entry, looked up): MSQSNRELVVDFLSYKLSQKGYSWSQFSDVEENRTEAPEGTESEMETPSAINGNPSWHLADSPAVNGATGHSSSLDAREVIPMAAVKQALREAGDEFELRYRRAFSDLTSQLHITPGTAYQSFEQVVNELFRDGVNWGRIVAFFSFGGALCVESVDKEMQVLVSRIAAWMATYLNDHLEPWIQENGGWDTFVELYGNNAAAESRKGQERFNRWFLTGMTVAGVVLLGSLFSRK
GLD-1 RNA inh: GLD-1-TGE RNA interaction inhibition (C. elegans). Q17339. purified GLD-1 + fluorescein TGE RNA, fluorescence polarization. inhibition, % at 5.96 µM. 0.44% of 320,000 active;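 active means percent inhibition above a per-plate cutoff, the plate mean of test compounds plus 3 SD, cut at about 30% in these data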
MEX-5 binding: C. elegans MEX-5 TCR-2 RNA binding activity. activity score (negative = inhibition of binding), % at 10 µM. AID 1832. Q9XUB2. 0.38% of 300,000 active. MEX-5/FITC-TCR2 RNA binding, fluorescence polarization; stronger effect = lower value;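 active means inhibition past about -25% in most replicates, and total fluorescence under double the plate's negative control median, limit read from the data; inconclusive means replicates evenly split on the limit, or fluorescence at least double controls; inactive means too little inhibition in most replicates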
Each line names hits and unclear results; the compound was inactive in the other large screens; ! = not active in a repeat.

Cc1ccc(-n2nc(C)c3onc(C)c3c2=O)cc1	LANA-H2B inh 28
Cn1cc(C2=C(c3ccc(Cl)cc3Cl)C(=O)NC2=O)c2ccccc21	BCLXL inh 60.5, MEX-5 binding inconclusive
O=C(CN1C(=O)C2CC=CCC2C1=O)NCC1COc2ccccc2O1 (stereo unspecified)	LANA-H2B inh 51
Cc1ccc(/C(N)=N/OC(=O)C(C)c2ccc([N+](=O)[O-])cc2)cc1 (stereo unspecified)	LANA-H2B inh 16.5
O=C(CCN1C(=O)/C(=C/c2cccs2)SC1=S)N1CCCCC1	LANA-H2B inh 24
CN(C)CCNc1oc(COc2ccc(Cl)cc2Cl)nc1C#N	MCL1 BIM primary 42, BCLXL inh 34
COc1ccc(OC)c(NC(=O)CSc2sc3c(O)cc(=O)[nH]c3c2C#N)c1	none
CC(=O)N(C(C)=O)N1C(=O)c2cccc3c(N4CCOCC4)ccc(c23)C1=O	LANA-H2B inh 55, BCLXL inh 43, GLD-1 RNA inh 33, MEX-5 binding inconclusive
Cc1ccc(S(=O)(=O)N2c3ccccc3-c3c(ssc3=S)C2(C)C)cc1	none
Oc1ccc(-c2nccc(-c3ccccn3)n2)cc1	none
C=CCn1c(=O)/c(=C\c2ccccn2)s/c1=C(/C#N)C(=O)NCC1CCCO1 (stereo unspecified)	MEX-5 binding -28
CN(C)CC/C=C1\c2ccccc2COc2ccccc21	LANA-H2B inh 70
CNC(=O)c1ccsc1NC(=O)CS(=O)(=O)c1ccccc1	none
O=C(CN1C(=O)NC2(CCCC2)C1=O)Nc1cc(Cl)ccc1Oc1ccccc1	none (no result: MEX-5 binding)
CCN1CCN(S(=O)(=O)c2ccc(C(C)(C)C)cc2)CC1	LANA-H2B inh 13.1
NC(=S)Nc1ncc(C(F)(F)F)cc1Cl	LANA-H2B inh 128
CCn1cc(C(=O)NCCCOC)c(=O)c2cc(S(=O)(=O)N3CCCC3)ccc21	LANA-H2B inh 14
COc1cc(/C=C/C(=O)O)cc(S(=O)(=O)Nc2ccc3c(c2)CCC3)c1OC	none
CC(C)CNC(=O)/C=C/C=C/CCCC/C=C/c1ccc2c(c1)OCO2	none (no result: MEX-5 binding)
CCNc1nc(NC(C)C)nc(NS(=O)(=O)c2ccc(C)cc2)n1	none
CNC[C@H]1Oc2ccc(NC(=O)Cc3cn(C)c4ccccc34)cc2CC(=O)N([C@@H](C)CO)C[C@H]1C	LANA-H2B inh 16 (no result: MCL1 BIM primary, BCLXL inh, MEX-5 binding)
CCCCCCC1(C)NC(=S)N(c2ccccc2)N1 (stereo unspecified)	LANA-H2B inh 13
O=C(NCCc1ccccc1)c1cnc2n(c1=O)CCS2	LANA-H2B inh 12.5
OCCOc1ccc(C2=NCCO2)cc1	MEX-5 binding -49.8
Cc1ccc(SCCCCN2CCNCC2)cc1	LANA-H2B inh 18
C=CC[C@H](CC(=O)N[C@H](CO)Cc1ccccc1)C(=O)N[C@H](COC(=O)[C@H](CC=C)CC(=O)OC(C)(C)C)Cc1c[nH]c2ccccc12	none (no result: MCL1 BIM primary, BCLXL inh, MEX-5 binding)
N#C[C@@H]1[C@@H]2C(=O)N(c3ccc4c(c3)OCCO4)C(=O)[C@@H]2C2c3ccccc3C=CN21 (stereo partly specified)	BCLXL inh 33.7, GLD-1 RNA inh 30.8
Cc1cc(C)nc(SC2CC(=O)N(c3ccc(Cl)cc3)C2=O)n1 (stereo unspecified)	none
CCn1nnc2cc(C(=O)N3CCC(C(=O)OC)CC3)ccc21	none (no result: MCL1 BIM primary, BCLXL inh, MEX-5 binding)
Cc1ccc(N2C(=O)c3cccc4c(N)ccc(c34)C2=O)c2cccnc12	BCLXL inh 30
O=C(COC(=O)/C=C/c1ccc(OC(F)F)cc1)Nc1ccc2[nH]c(=O)[nH]c2c1	none (no result: MCL1 BIM primary, BCLXL inh, MEX-5 binding)
COc1ccccc1/C=C1\SC(=S)N(CCC(=O)NC2=NCCS2)C1=O	MEX-5 binding -63.1
COc1ccc([C@H]2CC(=O)C=C(c3ccc4c(c3)sc3ccccc34)C2)cc1	none (no result: MEX-5 binding)
O=C(N/N=C/c1cccc(C(F)(F)F)c1)c1ccc(O)cc1	CR mimetic SO 63
COc1ccc2c(C(=O)NCc3ccc4c(c3)OCO4)c(-c3ccc(S(C)(=O)=O)cc3)sc2c1	none (no result: MCL1 BIM primary, BCLXL inh, MEX-5 binding)
CCn1c(SC(C)C(=O)Nc2ccc3c(c2)OCCO3)nnc1C1CC1 (stereo unspecified)	none (no result: LANA-H2B inh, MEX-5 binding)
Fc1ccccc1N1CCN(C(c2ccccn2)c2nnnn2C2CCCCC2)CC1 (stereo unspecified)	LANA-H2B inh 12
Cc1ccc(NC(=O)c2cc(C)nc3ccccc23)cc1	none
O=C(CCNC(=O)N1CC(=O)Nc2ccccc21)NCc1cccc(Cl)c1	none
Fc1ccc(CN2C3=NCCCN3c3ccccc32)cc1	LANA-H2B inh 59
Cc1ccc(-c2nc(CS(=O)CC(=O)NCCN3CCCCC3C)c(C)o2)cc1 (stereo unspecified)	none
Cc1cc(C)cc(C(=O)NCC(=O)OCC(=O)NC2CC2)c1	none (no result: MCL1 BIM primary, BCLXL inh, MEX-5 binding)
COC(=O)c1c(C)nc(C)c(C(=O)OC)c1-c1ccsc1	none (no result: MEX-5 binding)
CCC(C(=O)NC1CC1)n1nc(C)c2c(C)n(-c3ccccc3)nc2c1=O (stereo unspecified)	LANA-H2B inh 19
COc1ccc(C(=O)NC(=S)Nc2cccnc2)cc1Cl	GLD-1 RNA inh 52
C[C@H]1CCC(=O)N([C@H](CSc2ccc(Br)cc2)Cc2ccccc2)CC1	none (no result: MEX-5 binding)
O=C1CCCN2N=C(SCC(=O)Nc3cccc(Cl)c3)SC2=N1	LANA-H2B inh 26
Cc1ccccc1Nc1ncnc2c1cnn2-c1ccccc1	none
N#CCc1nn(-c2ccc(Cl)cc2)c(N)c1C#N	none
O=c1cc(O)c2c(=O)n(Cc3ccccc3)c3ccccc3c2o1	none
CC12CCC(=O)N1C(C(=O)NNC(=O)c1ccc(Cl)cc1)CS2 (stereo unspecified)	LANA-H2B inh 32 (no result: MEX-5 binding)
O=C(CCn1cccn1)Nc1ccc2c(c1)OCO2	LANA-H2B inh 15
Cc1c(C)c2ccc(OCC(=O)N3CCOCC3)c(C)c2oc1=O	LANA-H2B inh active
O=S(=O)(NC(=S)NC1CCCCC1)c1ccccc1	LANA-H2B inh 10.3
COc1cccc(N2CCN(Cc3nnnn3C3CCCCC3)CC2)c1	none
COc1ccccc1CNC(=O)COC(=O)c1cc(=O)[nH]c2ccccc12	none (no result: MEX-5 binding)
CCc1nn(C)c2c(=O)c(=O)c2n(C)[nH]1	BCLXL inh 33.1
CC1(C)CC(=O)C=C(NNC(=O)c2ccccc2O)C1	GLD-1 RNA inh 52.7
O=C(/C=C/c1ccc(O)c(O)c1)OCCc1ccccc1	none
CC(=O)Oc1cccc(/C=C2\Sc3ccccc3C2=O)c1	LANA-H2B inh 14
CCc1nnc(NC(=O)CCC(=O)NCCc2ccccc2)s1	none

From PubChem
